Measurements reported in PubChem BioAssay AID1159580 (chemical genetic matrix, 2015).
Where “and” joins values, the source holds several entries; their conditions need not be identical. Equal entries are not always repeated. Out of some 5,500 compounds screened, about 2,000 (36%) were called active. Another 18% or so got no clear call; they are omitted. Rule as the data show it: active = normalized growth mostly below about 0.91 (no sharp cut-off); inconclusive = no clear call, values can overlap the other calls; inactive = mostly above about 0.92. The list shows a part of the results.

Assay: chemical genetic growth profiling, strain panel (AID 1159580);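 also: tested at 20 µM; growth read once vehicle control cultures reached saturation at 30 °C; 1 = growth at the plate median or of vehicle wells; lower values mean less growth of the strain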
Settings: S. cerevisiae deletion strains, growth OD
[1] = locus YMR307W, strain GAS1, stronger effect = lower value

Measured: normalized growth

CCC1(O)CC2CN(CCc3c([nH]c4ccccc34)[C@@](C(=O)OC)(c3cc4c(cc3OC)N(C=O)C3[C@]45CCN4CC=C[C@@](CC)([C@@H](OC(C)=O)[C@]3(O)C(=O)OC)[C@H]45)C2)C1 (stereo partly specified)
inactive: locus YAL040C, strain CLN3, stronger effect = lower value 0.979 | locus YCL061C, strain MRC1 (second series), stronger effect = lower value 0.991 | locus YDR150W, strain NUM1, stronger effect = lower value 0.999 | locus YDR363W, strain ESC2, stronger effect = lower value 0.986 | locus YER002W, strain NOP16, stronger effect = lower value 1 | locus YGR078C, strain PAC10, stronger effect = lower value 0.999 | locus YGR229C, strain SMI1, stronger effect = lower value 0.983 | [1] 0.99 | locus YNL175C, strain NOP13, stronger effect = lower value 1.01 | locus YNL197C, strain WHI3, stronger effect = lower value 0.983 | locus YNL224C, strain SQS1, stronger effect = lower value 1 | locus YNL322C, strain KRE1, stronger effect = lower value 0.957 | locus YOR083W, strain WHI5 (second series), stronger effect = lower value 0.99

NC(CSCSCC(N)C(=O)O)C(=O)O (stereo unspecified)
inactive: locus YAL013W, strain DEP1, stronger effect = lower value 1.01 | locus YBR021W, strain FUR4, stronger effect = lower value 1.01 | locus YBR229C, strain ROT2, stronger effect = lower value 0.998 | locus YCL029C, strain bik1, stronger effect = lower value 0.989 | locus YDL035C, strain GPR1, stronger effect = lower value 1.02 | locus YDL074C, strain BRE1, stronger effect = lower value 1.05 | locus YDL101C, strain DUN1, stronger effect = lower value 1 | locus YDL134C, strain PPH21, stronger effect = lower value 0.988 | locus YDL185W, strain tfp1, stronger effect = lower value 1.01 | locus YDL192W, strain arf1, stronger effect = lower value 0.977 | locus YDR101C, strain arx1, stronger effect = lower value 0.999 | locus YDR162C, strain NBP2, stronger effect = lower value 1.02 | locus YDR318W, strain mcm21, stronger effect = lower value 0.981 | locus YDR388W, stronger effect = lower value 0.986 | locus YDR502C, strain sam2, stronger effect = lower value 1 | locus YEL061C, strain CIN8, stronger effect = lower value 1.02 | locus YER110C, stronger effect = lower value 0.987 | locus YER155C, strain BEM2, stronger effect = lower value 1.01 | locus YER167W, strain BCK2, stronger effect = lower value 1 | locus YGL078C, strain dbp3, stronger effect = lower value 1.01 | locus YGL086W, strain mad1, stronger effect = lower value 1 | locus YGL248W, strain PDE1, stronger effect = lower value 0.997 | locus YGR135W, strain pre9, stronger effect = lower value 0.99 | locus YGR252W, strain gcn5, stronger effect = lower value 1.11 | locus YHR030C, strain SLT2, stronger effect = lower value 1.01 and 1.04 | locus YHR079C, strain IRE1 (second series), stronger effect = lower value 0.987 | locus YHR079C, strain IRE1, stronger effect = lower value 1.04 | locus YHR094C, strain hxt1, stronger effect = lower value 0.985 | locus YHR129C, strain ARP1, stronger effect = lower value 0.995 | locus YHR200W, strain rpn10, stronger effect = lower value 0.997 | locus YIL066C, strain RNR3, stronger effect = lower value 1.01 | locus YIL073C, strain SPO22, stronger effect = lower value 1.06 | locus YIL125W, strain kgd1, stronger effect = lower value 1.01 | locus YIR030C, strain dcg1, stronger effect = lower value 0.999 | locus YJL095W, strain BCK1, stronger effect = lower value 1.01 and 1.02 | locus YJL134W, strain LCB3, stronger effect = lower value 1.01 | locus YJL168C, strain set2, stronger effect = lower value 0.982 | locus YJL187C, strain SWE1 (second series), stronger effect = lower value 1.01 | locus YJR043C, strain POL32, stronger effect = lower value 1.01 | locus YJR066W, strain TOR1, stronger effect = lower value 0.979 | locus YJR075W, strain HOC1, stronger effect = lower value 1.01 | locus YKL009W, strain mrt4, stronger effect = lower value 1.01 | locus YKL068W, stronger effect = lower value 1 | locus YKL085W, strain MDH1 (second series), stronger effect = lower value 0.998 | locus YKL085W, strain MDH1, stronger effect = lower value 0.998 | locus YKL190W, strain CNB1, stronger effect = lower value 1.01 | locus YKR001C, strain vps1, stronger effect = lower value 1.02 | locus YLR039C, strain RIC1, stronger effect = lower value 1.1 | locus YLR058C, strain SHM2, stronger effect = lower value 1 | locus YLR102C, strain apc9, stronger effect = lower value 0.979 | locus YLR113W, strain HOG1, stronger effect = lower value 1.04 | locus YLR262C, strain YPT6, stronger effect = lower value 1.12 | locus YLR268W, strain sec22, stronger effect = lower value 1.02 | locus YLR330W, strain CHS5, stronger effect = lower value 1.01 | locus YLR342W, strain FKS1 (second series), stronger effect = lower value 1.02 | locus YLR371W, strain rom2, stronger effect = lower value 0.977 | locus YLR418C, strain cdc73, stronger effect = lower value 1.01 | locus YML016C, strain PPZ1, stronger effect = lower value 1 | locus YML032C, strain rad52, stronger effect = lower value 0.992 | locus YML124C, strain tub3, stronger effect = lower value 0.99 | locus YMR078C, strain ctf18, stronger effect = lower value 0.988 | locus YMR223W, strain ubp8, stronger effect = lower value 0.994 | locus YMR263W, strain SAP30, stronger effect = lower value 1.01 | [1] 1.02 | locus YNL067W, strain RPL9B, stronger effect = lower value 1 | locus YNL153C, strain GIM3, stronger effect = lower value 1 | locus YNL183C, strain NPR1, stronger effect = lower value 0.983 | locus YNL233W, strain BNI4, stronger effect = lower value 1.02 | locus YNL250W, strain rad50, stronger effect = lower value 1.02 | locus YNL271C, strain bni1, stronger effect = lower value 1.01 | locus YNL298W, strain CLA4, stronger effect = lower value 1 | locus YNL307C, strain MCK1, stronger effect = lower value 0.987 | locus YNR052C, strain pop2, stronger effect = lower value 0.999 | locus YOL012C, strain htz1 0.928 | locus YOL147C, strain pex11, stronger effect = lower value 0.991 | locus YOR061W, strain CKA2, stronger effect = lower value 1.01 | locus YOR069W, strain VPS5, stronger effect = lower value 1.01 | locus YOR136W, strain idh2, stronger effect = lower value 0.996 | locus YOR144C, strain elg1, stronger effect = lower value 0.984 | locus YOR184W, strain ser1, stronger effect = lower value 0.995 | locus YOR231W, strain MKK1, stronger effect = lower value 1.04 | locus YOR316C, strain cot1, stronger effect = lower value 0.98 | locus YPL256C, strain CLN2, stronger effect = lower value 1.02 | locus YPR119W, strain clb2, stronger effect = lower value 0.987 | locus YPR141C, strain kar3, stronger effect = lower value 0.997 | locus YPR163C, strain tif3, stronger effect = lower value 0.999 | locus YPR167C, strain met16, stronger effect = lower value 0.988 | strain wtn01, stronger effect = lower value 1.04
